Source: PubChem BioAssay (several laboratories)
A selection: hits, their analogues and other compounds. The true share with any hit is near 3.4%.
MEKK2 mut-MEK5: signal of MEK5 binding to mutant human MEKK2 PB1 domain | bead flow cytometry, Alexa488-MEK5 binding to MEKK2 mutant | percent response, % at 10 µM | 0.35% of 290,000 active | AID 1530; in the data active = percent response above about 24%, passing the limit was not always enough
MEKK2 WT-MEK5: raises or lowers MEK5 binding to wildtype human MEKK2 PB1 domain; bead flow cytometry, Alexa488-MEK5 binding to MEKK2 WT; actives lie on both sides; binding response (% of control), % at 10 µM; 1.1% of 290,000 active; AID 1531; in the data active = binding response below about 67% or above about 130%
TMEM16A act: mouse TMEM16A channel activation, primary screen | 0.3% of 340,000 active | B-score at 10 µM | AID 623877 | Q8BHY3 | HEK293 TMEM16A/YFP-H148Q/I152L, iodide quench fluorescence; stronger effect = lower value;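 active = fluorescence-ratio B-score plate-corrected deviation score at least 3 library SD below zero, with starting fluorescence score within 5 deviations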;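 also: channel opened by trigger with iodide after compound preincubation; score built on the fluorescence ratio of max minus min over baseline; more negative score means more quench and so TMEM16A activation or potentiation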
MEKK3 PB1 HTS: MEKK3-MEK5 PB1 interaction, increase or decrease | binding response (% of control), % at 10 µM | bead-based flow cytometry, Alexa488-MEK5 binding to MEKK3; actives lie on both sides; 0 = blocked by unlabeled MEK5, 100 = vehicle | 1.4% of 290,000 active;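 active = binding response more than 3 SD above or below the average of its plate-row segment, actives on both sides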;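 also: Alexa488 bead fluorescence after subtracting the streptavidin-only scavenger bead signal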
Target sequence (Q99759 whole entry, looked up): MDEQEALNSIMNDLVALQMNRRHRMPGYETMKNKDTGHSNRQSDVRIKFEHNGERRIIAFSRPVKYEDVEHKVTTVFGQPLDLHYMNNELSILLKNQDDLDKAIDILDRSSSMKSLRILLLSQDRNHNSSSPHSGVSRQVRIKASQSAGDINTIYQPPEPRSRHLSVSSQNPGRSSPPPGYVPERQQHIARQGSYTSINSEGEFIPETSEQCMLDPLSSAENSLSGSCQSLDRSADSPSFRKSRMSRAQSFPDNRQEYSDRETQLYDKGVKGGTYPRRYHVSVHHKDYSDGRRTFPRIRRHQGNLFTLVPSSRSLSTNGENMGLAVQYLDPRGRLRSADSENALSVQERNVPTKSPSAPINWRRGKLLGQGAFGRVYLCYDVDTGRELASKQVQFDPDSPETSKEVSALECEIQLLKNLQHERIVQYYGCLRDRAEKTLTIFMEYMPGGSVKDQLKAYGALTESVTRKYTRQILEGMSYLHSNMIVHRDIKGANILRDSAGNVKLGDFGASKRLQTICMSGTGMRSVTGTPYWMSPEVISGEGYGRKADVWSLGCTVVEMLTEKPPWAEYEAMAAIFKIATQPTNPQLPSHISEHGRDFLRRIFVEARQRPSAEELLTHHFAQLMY
NTR1 agonist: activates human neurotensin receptor 1; P30989; NTR1-U2OS beta-arrestin-GFP spot imaging, agonist mode; activation, % at 20 µM; 0.17% of 330,000 active; AID 493036;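 active = activation at or above 40% of the spot to cytoplasm intensity ratio, with at least 20 cells analyzed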;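 also: 0% = DMSO without peptide and 100% = 100 nM NTR1 peptide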
ANO1 block: mouse TMEM16A channel inhibition, primary screen. Q8BHY3. HEK293 TMEM16A/YFP iodide influx fluorescence, ionomycin. normalized B-score (activity score, 25-100; higher = stronger inhibition) at 10 µM. 1.2% of 310,000 active. AID 588511;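 active = ratio plate-corrected score three or more library SD toward inhibition, starting fluorescence score within five deviations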;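 also: score derived from kinetic fluorescence span divided by baseline fluorescence per well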
MEKK2wt confirm: raises or lowers MEK5 binding to wildtype human MEKK2, retest. binding response (% of control), % at 10 µM. bead flow cytometry, Alexa488-MEK5 binding to MEKK2 WT; actives lie on both sides. shares compounds with MEKK3 PB1 HTS. 2.4% of 5,900 active; in the data active = binding response below about 16% or above about 210%; inactive = in between
MEKK2mut-MEK5: signal of MEK5 binding to mutant human MEKK2, retest. AID 1893. percent response, % at 10 µM. bead flow cytometry, Alexa488-MEK5 binding to MEKK2 mutant. shares compounds with MEKK3 PB1 HTS. 2% of 5,900 active; in the data active = percent response mostly above about 71%, no sharp cut-off; inactive = mostly below about 38%;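 also: higher means compound restores mutant binding toward wildtype level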
MEKK3 confirm: confirmation of inhibitors of MEK5 binding to human MEKK3. 1.8% of 5,900 active. shares compounds with MEKK3 PB1 HTS. binding response (% of control), % at 10 µM. AID 1894. bead flow cytometry, Alexa488-MEK5 binding to MEKK3; stronger effect = lower value;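 active = binding response below 72% of control, or above a set upper limit, though filed actives all read lower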;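 also: 100% = DMSO only wells and 0% = binding blocked by excess unlabeled MEK5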
* hit, by the source's call; i = inactive; / = no result shown; [ ] = dose if it differs, or a comment.

SMILES	MEKK2 mut-MEK5	MEKK2 WT-MEK5	TMEM16A act	MEKK3 PB1 HTS	NTR1 agonist	ANO1 block	MEKK2wt confirm	MEKK2mut-MEK5	MEKK3 confirm
OC(COc1cccc2ccccc12)CN1CCN(c2cccc(Cl)c2)CC1 (stereo unspecified)	6.0	99.0	i	100.0	16.6	i	/	/	/
O=C1c2ccccc2C(=O)C12OC2c1cccc2ccccc12 (stereo unspecified)	1.0	107.0	i	157.0*	-0.2	i	103.0	2.0	103.0
CN(C)c1ccc(/C=C2\SC(=S)N(Nc3ncc(C(F)(F)F)cc3Cl)C2=O)cc1	309.0*	305.0*	i	97.0	-8.4	i	34.0	-35.0	56.0*
COC(=O)CSc1nc(N)c2c3c(sc2n1)CCCC3	/	/	i	/	-0.9	i	/	/	/
CC(C)(C)c1ccc(C(=O)N/C(=C\c2ccco2)C(=O)O)cc1	0.0	99.0	i	102.0	-0.5	i	/	/	/
CN(CC(=O)Nc1cccc(F)c1)C(=O)c1ccncc1	5.0	103.0	i	100.0	-0.7	i	/	/	/
O=[N+]([O-])c1ccc(N/N=C/c2cn(-c3ccccc3)nc2-c2ccccc2)cc1	27.0*	11.0*	i	97.0	1.6	i	114.0	14.0	100.0
O=C1C=C(NCc2ccc(Cl)cc2)CC(c2ccco2)C1 (stereo unspecified)	8.0	116.0	i	127.0*	-0.1	i	95.0	-3.0	96.0
Cc1ccc(C(=O)NCCc2nnc3ccc(SCC(=O)Nc4c(C)cc(C)cc4C)nn23)cc1	1.0	108.0	i	133.0*	-0.1	i	103.0	2.0	101.0
CCOC(=O)c1ccc(Nc2ccc(-c3ccc(OC)c(OC)c3)nn2)cc1	/	/	i	/	2.9	i	/	/	/
CCn1cc(Br)c(C(=O)NCc2ccco2)n1	-25.0	65.0	i	43.0*[inhibitor]	0.7	i	101.0	-3.0	101.0
O=C(COc1ccccc1)N1CCN(c2ncccn2)CC1	-10.0	90.0	i	102.0	-0.2	i	/	/	/
COc1cc(/C=C2\SC(=S)N(Nc3ncc(C(F)(F)F)cc3Cl)C2=O)ccc1O	-6.0	62.0*[inhibitor]	i	93.0	-1.0	i	76.0	-12.0	98.0
Cc1nc(C)c(C(=O)NNS(=O)(=O)c2ccccc2)s1	0.0	107.0	i	140.0*	-0.1	i	100.0	0.0	103.0
CCOc1ccc(NC(=O)C2CC(=O)N(c3ccc4c(c3)OCCO4)C2)cc1OCC (stereo unspecified)	/	/	i	/	0.1	i	/	/	/
COc1ccc(CNC(=O)C(C)OC(=O)CCN2C(=O)C3CC=CCC3C2=O)cc1 (stereo unspecified)	/	/	i	/	0.6	i	/	/	/
COC(=O)c1ccc(NS(=O)(=O)c2cc3c4c(c2)CCC(=O)N4CCC3)cc1	/	/	i	/	1.0	i	/	/	/
COc1ccc(C(=O)CN2C(=O)NC3(CCCCCC3)C2=O)c(OC)c1	/	/	i	/	-0.7	i	/	/	/
N#C/C(=C\C=C\c1ccccc1[N+](=O)[O-])c1nc(-c2ccc3c(c2)OCO3)cs1	30.0*	24.0*	i	104.0	2.4	i	93.0	-4.0	96.0
CN(C)CCNc1oc(COc2ccc(Cl)cc2Cl)nc1C#N	55.0*	170.0*	i	114.0	3.1	i	152.0	32.0	110.0
c1ccc(-c2noc(CSc3nc4ccccc4o3)n2)cc1	/	/	i	/	0.2	i	/	/	/
Cc1ccccc1-c1nc2ccc(Cl)cc2c(=O)n1O	-2.0	97.0	i	97.0	-2.2	i	/	/	/
CCOC(=O)c1c(C)n(C)c2ccc(OC(=O)c3ccc([N+](=O)[O-])cc3)cc12	-1.0	103.0	i	138.0*	10.2	i	102.0	3.0	103.0
COc1ccccc1OCCNc1cc(N2CCCCC2)ccc1[N+](=O)[O-]	-2.0	104.0	i	106.0	6.4	i	/	/	/
O=C1NC(=O)C2C3c4ccccc4C(c4ccccc43)C12 (stereo unspecified)	-38.0	77.0	i	70.0*[inhibitor]	3.4	i	99.0	-3.0	103.0
SMILES	MEKK2 mut-MEK5	MEKK2 WT-MEK5	TMEM16A act	MEKK3 PB1 HTS	NTR1 agonist	ANO1 block	MEKK2wt confirm	MEKK2mut-MEK5	MEKK3 confirm
COc1cc(CC(=O)OCC(=O)Nc2cc([N+](=O)[O-])ccc2Cl)cc(OC)c1OC	9.0	58.0*[inhibitor]	i	97.0	4.5	i	90.0	-6.0	97.0
Cc1[nH]c2ccccc2c1C(=O)C(=O)N1CCN(c2ccccc2Cl)CC1	-5.0	98.0	i	102.0	1.9	i	/	/	/
CC(C)NS(=O)(=O)c1ccc(NC(=O)C(C)OC(=O)CCCOc2ccccc2)cc1 (stereo unspecified)	/	/	i	/	0.8	/	/	/	/
CCC1(c2ccc(Cl)cc2)NC(=S)N(c2ccccc2)N1 (stereo unspecified)	0.0	107.0	i	128.0*	2.3	i	98.0	-2.0	99.0
CC1CCN(C(=O)C2CCC(C)(C(=O)O)C2(C)C)CC1 (stereo unspecified)	1.0	109.0	i	135.0*	-2.0	i	105.0	-6.0	104.0
CCOc1ccc(C(=O)Nc2cc(S(=O)(=O)Nc3ccccc3Cl)ccc2N2CCOCC2)cc1	-1.0	101.0	i	100.0	4.3	i	/	/	/
CN(C)CCNc1oc(COc2ccc(-c3ccccc3)cc2)nc1C#N	34.0	150.0*	i	106.0	10.0	i	141.0	30.0	107.0
CCc1nnc(NS(=O)(=O)c2ccc(NC(=O)c3cc(Cl)ccc3OC)cc2)s1	-1.0	99.0	i	101.0	1.8	i	/	/	/
COc1cccc(/C=C/C(=O)c2cccc([N+](=O)[O-])c2)c1	-9.0	88.0	i	91.0	18.1	i	/	/	/
Cc1cc(-c2csc(N)n2)c(C)n1CCc1ccccc1	7.0	56.0*[inhibitor]	i	94.0	1.1	i	103.0	0.0	93.0
COc1cc2nc(Nc3ccc(F)cc3)nc(N)c2cc1OC	22.0	133.0	i	105.0	0.3	i	/	/	/
Cc1cc(C)c(S(=O)(=O)NCC(c2ccco2)N2CCc3ccccc3C2)c(C)c1 (stereo unspecified)	/	/	i	/	7.7	i	/	/	/
CC(C)(C)c1cc(OC(=O)c2ccccc2F)ccc1O	-7.0	97.0	i	105.0	7.7	i	/	/	/
Cc1ccc(CNC(=O)C(=O)NCC2OCCN2C(=O)c2cccs2)cc1 (stereo unspecified)	0.0	103.0	i	135.0*	1.0	i	104.0	2.0	105.0
